Compound activity (PubChem)
HT1080 IDH1KD tx: kills HT-1080 cells with IDH1 knockdown; Potency, µM (doses to about 46.1 µM), without a hit: top-dose activity, negative = toxicity, actives largely listed as cytotoxic; hit rate 2% among 360,000; HT-1080 IDH1 knockdown viability, ATP luminescence, 48 h; AID 686971;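 further: 0% = DMSO wells and -100% = cell-free medium wells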
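Viability of IDH1-knockdown HT-1080 fibrosarcoma cells was assessed by CellTiter-Glo after 48 h at 37 °C with titrated compound; concentration-effect curves were classified by fit quality and response size.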
HT1080-NT tox: kills 2HG-producing HT-1080-NT fibrosarcoma cells; HT-1080-NT fibrosarcoma viability, CellTiter-Glo ATP luminescence, 48 h; Potency, µM (top dose mostly 46.1 µM), without a hit: at the highest dose activity, negative = less viability, hits mostly cytotoxic; hit rate 1.6% among 360,000;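 further: NT is the 2HG producing partner of a matched IDH1 knockdown line; 0% = DMSO-treated cells and -100% = media-only wells without cells; nearly all actives have a fitted effect of over 55% in size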
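Fibrosarcoma NT cells, 750 per well in 5% FBS RPMI, were exposed to compound for 48 hours. Viability: CellTiter-Glo luminescence.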
KB-3-1 cytotox: KB-3-1 parental cell cytotoxicity; KB-3-1 viability, CellTiter-Glo ATP luminescence, 72 h; Potency, µM (titrated, usually from 46.1 µM), most hits filed as cytotoxic; hit rate 1.4% among 400,000; further: nearly all actives have a fitted effect of over 60% in size
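Multi-concentration cytotoxicity screen in KB-3-1 cells grown in DMEM lacking phenol red with 10% FBS. After 72 h at 37 °C with compound, ATP-dependent luminescence was recorded.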
KB-V1 MDR tox: kills drug-selected multidrug resistant KB-V1 cells. KB-V1 MDR cells viability, CellTiter-Glo, 72 h. Potency, µM (doses to about 46.1 µM), most hits filed as cytotoxic. hit rate 3.4% among 400,000; further: nearly all actives have a fitted effect of over 60% in size
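Drug-selected KB-V1 cells, grown in DMEM lacking phenol red with 10% FBS, receive compound titrations; after three days at 37 degrees C, surviving cell ATP is quantified by CellTiter-Glo luminescence and responses normalized and curve-fitted.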
The depositor's hits bear a star; i = inactive; ? = inconclusive; · = no result given; [ ] = another dose, or the depositor's remark. Shown are actives, neighbours in structure and some others; about 5.7% of the full set was active somewhere. The call rests on the fitted dose curve; in most records, active means well fitted curve in the direction sought with a large enough effect; inconclusive means small, poorly fitted or top-dose-only effect, or another doubt; inactive means no such curve, though single readings can be large; an effect the other way counts as inactive or inconclusive. Unless noted, on the % scale 0 is the no-effect control and ±100 the full control effect; potency means the concentration at half of the fitted maximal effect.

SMILES | HT1080 IDH1KD tx | HT1080-NT tox | KB-3-1 cytotox | KB-V1 MDR tox
CCc1ccc(C(=O)NC(Cc2c[nH]c3ccccc23)C(=O)OCC(=O)c2ccc(Br)cc2)cc1 (stereo unspecified) | · | · | i | i
Cc1c(C)n(C)c2ccc(C(=O)NCCc3ccc(Cl)cc3)cc12 | · | · | i | i
O=S(=O)(Nc1ccc2c(c1)nc1n2CCN(Cc2ccccc2)C1)c1ccccc1 | -23% | -10% | ? | 2.6µM*
NC(=O)C1CCN(c2ncc(-c3ccc4c(c3)OC(F)(F)O4)s2)CC1 | · | · | i | i
Cc1ccc(Cn2cnc3ccccc32)cc1C | -30% | -8% | 8.2µM* | 21µM*
O=C(Cc1ccc(Cl)cc1)NCCS(=O)(=O)N1CCN(c2ccccc2F)CC1 | ? | ? | 13µM* | 7.3µM*
CC(NC1=CC(=O)c2cccnc2C1=O)C(O)c1ccccc1 (stereo unspecified) | 6.5µM* | 18µM* | 8.2µM* | 15µM*
CN(C)c1cccc(C(=O)Nc2nc3ccc(S(=O)(=O)N4CCCC4)cc3s2)c1 | · | · | 10µM* | 21µM*
COc1ccc(CNC(=O)C2Cc3c(-c4ccccc4)ccnc3O2)cc1OC (stereo unspecified) | -3% | -19% | i | ?
COc1ccc(Cl)cc1C(=O)Nc1ccccc1N1CCCCC1 | 0% | -9% | i | i
c1ccc(CNc2nc(-c3ccccn3)nc3ccccc23)cc1 | ? | ? | 16µM* | i
Oc1cccc(C=NN=C2c3ccccc3-c3ccccc32)c1 | -23% | -6% | i | 18µM*
COc1ccc(NC(=O)c2ccc3oc(=O)c(S(=O)(=O)c4ccc(C)cc4)cc3c2)cc1OC | · | · | i | i
CCN1C(=O)C2(c3ccccc31)c1c(oc3ccccc3c1=O)C(=O)N2CCOC (stereo unspecified) | · | · | i | i
CC(=O)c1ccc(NC(=O)c2nc(-c3ccccc3)n(-c3ccc(Cl)cc3)n2)cc1 | · | · | i | i
COc1ccc(S(=O)(=O)Nc2c(C(=O)O)[nH]c3ccc(OC)cc23)cc1 | 6% | 6% | i | ?
O=C(NCCc1ccccc1)c1ccc(Nc2nc3ccccc3n3nnnc23)cc1 | · | · | i | i
O=C(NC(c1ccccc1)c1ccsc1)C1CCN(Cc2ccc(Oc3ccccc3)cc2)CC1 (stereo unspecified) | 15µM* | 18µM* | i | i
Cc1cc(C2=NNC(=Nc3ccccc3)SC2)c(C)n1C | -2% | 7% | i | i
Cc1ccc(C)c(NC(=O)CSc2ncc3c(n2)-c2ccccc2N(Cc2ccccc2C)S3(=O)=O)c1 | · | · | i | i
O=C(NCC1CC1)C1Cc2c(-c3ccc(Cl)cc3)ccnc2O1 (stereo unspecified) | -20% | -17% | i | ?
O=C(C1CCC1)N1CCCc2cc(S(=O)(=O)Nc3ccc(F)cc3)ccc21 | · | · | i | ?
C=C1C(=O)[C@]23C[C@H]1CC[C@H]2[C@]1(C)[C@@H](OC(C)=O)CC[C@@](C)(C(=O)O)[C@H]1C[C@@H]3OC(C)=O | 6.5µM* | 6.5µM* | ? | i
CC1=CC(C)(C)N(C(=O)CSc2nnc(C)s2)c2ccc(C)cc21 | 7% | -4% | i | ?
CCOc1ccc2c(c1)C(c1cccs1)=NNC(c1cccnc1)=N2 | -12% | 1% | i | ?
SMILES | HT1080 IDH1KD tx | HT1080-NT tox | KB-3-1 cytotox | KB-V1 MDR tox
O=C(O)c1ccc(N/N=C/c2ccc3c(c2)OCO3)cc1 | 23µM* | 18µM* | 21µM* | ?
CC(C)(CO)NCC(O)COc1ccc2c(c1)CCC2 (stereo unspecified) | 14% | -2% | i | i
CC(C)(C)c1ccc(C(=O)CC(Sc2ccc(Cl)cc2)C(=O)O)cc1 (stereo unspecified) | 15µM* | 12µM* | ? | ?
O=C(COCc1cc(-c2ccc(F)cc2)on1)Nc1cc(F)ccc1F | · | · | i | i
CC1(C)N=C(N)N=C(N)N1c1cccc(CC(=O)Nc2ccccc2)c1 | 3.3µM* | 9.2µM* | i | i
COc1cccc(-c2csc(N3CCN(C(=S)Nc4cccc(C)c4)CC3)n2)c1 | -14% | -22% | i | i
COc1ccc(/C=C(\C)C(=O)NO)cc1 | 1% | 0% | · | ·
Cc1ccc2nc(-c3ccncc3)c(NC3CCCCC3)n2c1 | 12% | 14% | ? | 21µM*
Cc1cc(C)c2nc3sc(C(=O)N4CCOCC4)c(N)c3cc2c1 | 0.052µM* | 0.21µM* | 0.26µM* | ?
CC(=O)Nc1ccc(-c2nnc(SCC(=O)c3ccc([N+](=O)[O-])cc3)o2)cc1 | · | · | i | i
CS(=O)(=O)c1ccc(C(=O)OCC(=O)N2CCN(CCC3CCCCC3)CC2)cc1[N+](=O)[O-] | · | · | 6.5µM* | 23µM*
O=C(N/N=C/c1ccco1)c1cc(-c2ccccc2)nc2ccccc12 | -24% | -24% | i | ?
Cc1ccccc1C(=O)Nc1ccc(Cl)cn1 | 2% | 3% | ? | ?
CCN(CC)C(=O)Oc1cc(=O)n2c3c(cccc13)CCC2 | -3% | -4% | i | 16µM*
COc1ccccc1N1CCN(C(=O)c2cc(CC(C)C)on2)CC1 | · | · | i | i
CC(C)(C)S(=O)N1Cc2cc(C(=O)NCc3ccc4c(c3)OCO4)nc(-c3cccc(-c4cc5ccccc5o4)c3)c2[C@@H]1CCO (stereo partly specified) | ? | 23µM* | ? | i
COC(=O)[C@]12CCCCC=C1N(Cc1ccc(Cl)cc1Cl)C(=O)[C@H](CC(=O)N1CCN(C(=O)c3ccco3)CC1)C2 | ? | ? | ? | i
O=C(C1CCC(Cn2c(=S)[nH]c3ccccc3c2=O)CC1)N1CCOCC1 (stereo unspecified) | 8% | -2% | ? | 23µM*
Cc1ccccc1NC(=O)Cc1nc(COC(=O)c2ccc(S(C)(=O)=O)c([N+](=O)[O-])c2)cs1 | 16µM* | ? | ? | i
CC(=O)N1CC(C)Sc2ccc(S(=O)(=O)NCc3ccc(Cl)cc3)cc21 (stereo unspecified) | -9% | -10% | 23µM* | i
CC1CN(c2ccccn2)C(C)CN1C(=S)Nc1ccccc1 (stereo unspecified) | 23% | 11% | i | 23µM*
Clc1ccc2nc[nH]c2c1 | · | · | i | i
